Assay outcomes from PubChem.
USP2a block: qHTS Assay for Inhibitors of Ubiquitin-specific Protease USP2a Using CHOP2 as the Reporter; Ubiquitin carboxyl-terminal hydrolase 2 (Homo sapiens), O75604; USP2 core, Ub-CHOP2 coupled fluorogenic reporter, 485/531; 330,000 tested, 0.01% active; Potency, µM (top dose mostly 38.3 µM), most hits filed as inhibitors
Target sequence (O75604 whole entry, looked up): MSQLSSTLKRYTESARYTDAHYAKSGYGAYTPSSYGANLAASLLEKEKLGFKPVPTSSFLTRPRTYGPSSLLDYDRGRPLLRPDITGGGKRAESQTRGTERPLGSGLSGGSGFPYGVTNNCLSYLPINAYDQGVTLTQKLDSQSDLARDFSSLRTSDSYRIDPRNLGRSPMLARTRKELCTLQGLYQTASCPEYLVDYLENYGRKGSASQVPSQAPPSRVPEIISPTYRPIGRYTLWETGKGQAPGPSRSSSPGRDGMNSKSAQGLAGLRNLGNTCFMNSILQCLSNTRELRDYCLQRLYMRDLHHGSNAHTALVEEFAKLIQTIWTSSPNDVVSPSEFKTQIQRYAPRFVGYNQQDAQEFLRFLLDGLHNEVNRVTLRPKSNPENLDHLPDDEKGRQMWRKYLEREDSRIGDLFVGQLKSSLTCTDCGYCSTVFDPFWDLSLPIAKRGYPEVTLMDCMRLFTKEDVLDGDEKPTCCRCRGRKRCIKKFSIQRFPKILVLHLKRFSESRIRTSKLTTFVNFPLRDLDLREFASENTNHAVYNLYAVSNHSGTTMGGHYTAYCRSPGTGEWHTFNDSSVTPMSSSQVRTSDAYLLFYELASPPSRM
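USP2 core (10nM final) preincubated 30min RT with compound in 20mM Tris-HCl pH 8.0, 2mM CaCl2, 2mM beta-mercaptoethanol, 0.05% CHAPS; 25nM Ub-CHOP2 plus 25nM reporter substrate added, fluorescence (Ex485/Em531) read after 60min.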
p53 reactivation: qHTS assay for re-activators of p53 using a Luc reporter. H1299 p53-A138V BP100-luciferase reporter, luminescence, 24 h. Potency, µM (highest dose often 92.2 µM), most hits filed as activators. 320,000 tested, 0.063% active. AID 504706, 2011; note: nearly all actives have a fitted effect of over 45% in size
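H1299 (p53-null), stable ts p53-A138V + BP100-Luc; 1000 cells/well, Opti-MEM/10% FBS; cpd 4 pt, 1:5; 24 h, 37 deg C, 5% CO2; detection reagent 10 min RT; luminescence.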
Integrin act MD: qHTS for Activators of Integrin-Mediated Alleviation for Muscular Dystrophy. Potency, µM (doses to about 38.3 µM), usual class: activators. alpha7betagal myoblasts, beta-gal FDG fluorescence, 48 h. 350,000 tested, 0.064% active. AID 624291, 2012; note: nearly all actives have a fitted effect of over 60% in size
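alpha7betagal+/- myoblasts (passage 13, 250/well) treated 48 h at 37C with compounds at 1:260 dilution of DMSO stock. Lysed, then beta-galactosidase activity read as FDG fluorescence (ex 480/em 540) after 30 min, with pre-read for autofluorescence.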
ClpP mod: qHTS Assay for Activators of ClpP; ATP-dependent Clp protease proteolytic subunit (Bacillus subtilis (strain 168)), P80244; Potency, µM (top dose mostly 57.5 µM); purified B. subtilis ClpP, FRET peptide cleavage, 20 min; 340,000 tested, 1.9% active; AID 651965, 2013; active = well fitted falling curve with a large enough effect; inconclusive = small, poorly fitted or top-dose-only effect; inactive = no such curve, though single readings can be large or run the other way; note: the source files actives as falling curves though it sought activators and does not explain the sign; nearly all actives have a fitted effect of over 65% in size
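FRET quenching reversal measured ClpP activation: 10 microg/mL B. subtilis ClpP at pH 8 with the FRET-FV decapeptide, read at 430 nm after 320 nm excitation. The 20-min minus 0-min signal was scaled between DMSO/no-enzyme wells and ADEP (5.8 microM final).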
Eya2 inh: qHTS Assay for Inhibitors of the Phosphatase Activity of Eya2. 330,000 tested, 0.006% active. Protein phosphatase EYA2 (Homo sapiens), O00167. recombinant Eya2, OMFP fluorescence dephosphorylation (OMFP is methylfluorescein phosphate). Potency, µM (top dose mostly 76.9 µM), usual class: inhibitors
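Eya2 protein (added as 0.2 uM solution) was preincubated with compound for 10 min at ambient temperature in 50 mM HEPES pH 7.5, 50 mM NaCl, 5 uM MgCl2, 0.05% BSA, 1 mM DTT. OMFP (added at 50 uM) then reacted 10 min; fluorescence read at 485/525 nm.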
Mm-Cpn inhibitor: Inhibitors of TCP-1 ring complex (TRiC) of Methanococcus maripaludis (MmCpn): qHTS. Chaperonin Mm-Cpn (Methanococcus maripaludis). purified Mm-Cpn ATPase, ADP Transcreener TR-FRET. Potency, µM (series often up to 76.9 µM), most hits filed as inhibitors. 330,000 tested, 0.031% active. AID 504842, 2011; note: nearly all actives have a fitted effect of over 80% in size
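Compound-treated chaperonin, 25 nM final, turns over 10 uM ATP at 37°C for 30 min following a 10 min preincubation; ADP generated competes with ADP-d2 for Eu-cryptate antibody, lowering FRET.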
Numbers stand for hits; – = inactive; ? = inconclusive; · = no result given; [ ] = remark or other dose. The full list was thinned out, with hits kept by preference. Unless noted, calls come from the whole dose curve; as a rule, active = well fitted curve in the direction sought with a large enough effect; inconclusive = small, poorly fitted or top-dose-only effect, or another doubt; inactive = no such curve, though single readings can be large; an effect the other way counts as inactive or inconclusive.

SMILES	USP2a block	p53 reactivation	Integrin act MD	ClpP mod	Eya2 inh	Mm-Cpn inhibitor
CCN(CC)c1ccc(-c2nn3c(-c4n[nH]c5c4CCC5)nnc3s2)cc1	–	–	–	28.2µM	–	–
Cc1nc2sc(C)c(C)c2c(=O)[nH]1	–	–	–	–	–	–
O=C(Nc1ccc2oc(-c3ccccc3)nc2c1)C1CCCO1 (centres undefined)	–	?	–	–	–	–
Cc1cc(-c2ccccc2)[nH]c(=O)c1S(=O)(=O)c1ccccc1	–	–	–	14µM	–	–
COc1ccccc1CNS(=O)(=O)c1c(C)nc2sc(C)cn2c1=O	·	·	·	32µM	·	·
COc1cccc2c1C(=O)/C(=C\c1ccc(N(C)C)cc1)C2	·	·	·	–	·	·
COc1ccc(-c2nn(-c3ccccc3)cc2C(=O)O)cc1OC	–	–	–	25µM	–	–
COc1cc2cc(C(=O)O)n(C)c2c(OC)c1OC	–	–	–	12.6µM	–	–
COc1ccc(C=C(c2ccc(OC)cc2)c2ccc(OC)cc2)cc1	–	–	–	31.6µM	–	–
COc1ccc(C(=O)C[n+]2cc(Br)cc(Br)c2)cc1	·	·	·	–	·	·
COc1cc2cc(CN(CCc3cccc(C)c3)C(=S)NCCCN(C)C)c(=O)[nH]c2cc1OC	–	–	–	28µM	–	?
Cn1c(SCC(=O)NC2CC2)nnc1-c1cccs1	–	35µM	–	–	–	–
Cc1cccc(S(=O)(=O)c2cn(Cc3ccccc3)c3cc(N4CCCCC4C)c(F)cc3c2=O)c1 (centres undefined)	·	·	·	–	·	·
Brc1ccc2c(ccc[n+]2CCc2ccccc2)c1	·	·	·	–	·	·
O=C1c2ccccc2C(=O)N1c1nc(-c2ccc(F)cc2)cs1	·	·	·	–	·	·
O=C(Nc1ccc(S(=O)(=O)NCc2ccccc2)cc1)C1CCCCC1	–	–	–	25.1µM	–	–
C=C1c2cccc(O)c2C(=O)C2C(=O)[C@]3(O)C(=O)C(C(N)=O)C(=O)[C@@H](N(C)C)[C@@H]3[C@@H](O)[C@H]12 (some centres undefined)	7.08µM	–	·	–	–	?
COc1ccc(NC(=O)c2c(NC(=O)Cc3ccccc3)sc3c2CCCC3)cc1	·	·	·	28µM	·	·
CCCCn1c(N)c(S(=O)(=O)c2ccc(C)cc2)c2nc3ccccc3nc21	–	–	–	·	–	–
COc1ccc(-c2ccc(-c3noc(-c4cc(OC)cc(OC)c4)n3)c(OC)n2)cc1	·	·	·	16µM	·	·
Cc1cc(/C=C2\C=Cc3ccccc32)cc(C)c1N	·	·	·	–	·	·
CC(C)CCNC(=O)Nc1cc(C(=O)NCc2cccc(F)c2)ccc1N1CCCC1	·	·	·	–	·	·
CS(=O)(=O)Nc1ccccc1C(=O)NC1CC2CCC1C2 (centres undefined)	–	–	–	35.5µM	–	–
CCCc1cc(=O)n2[nH]c(-c3ccc(Cl)cc3)cc2n1	–	·	?	–	–	–
O=c1c(S(=O)(=O)c2ccccc2)cn(Cc2cccc(F)c2)c2cc(N3CCOCC3)c(F)cc12	·	·	·	28.2µM	·	·
SMILES	USP2a block	p53 reactivation	Integrin act MD	ClpP mod	Eya2 inh	Mm-Cpn inhibitor
CCCc1c(CC)c(=N)c2ccccc2n1C	–	–	–	28µM	–	–
O=C(Cc1cccs1)NC1(C(=O)NC2CCCC2)CCCCC1	–	–	–	25.1µM	–	–
Cc1ccc(NC(=O)COC(=O)c2ccccc2OCC(=O)N(C)C)cc1	·	·	·	–	·	·
O=c1cc(-c2ccc(F)cc2)oc2ccccc12	·	·	–	–	·	·
CCOC(=O)c1c(S(=O)(=O)N2CCCC(C(=O)NCc3ccccc3OC)C2)c(C)n(C)c1C (centres undefined)	·	·	·	–	·	·
O=C(CN1CCCCCC1)Nc1ccc([N+](=O)[O-])cc1Cl	–	–	–	10µM	–	–
CCn1c(SCC(=O)N(C)CC(=O)Nc2ccc(OC)cc2)nnc1-c1ccco1	–	–	–	–	–	–
Cc1ccc(-n2cnc3cc(C(=O)NC4CCCCCC4)ccc32)c(C)c1	·	·	·	–	·	·
CS(=O)(=O)Nc1ccccc1C(=O)Nc1ccccc1Cl	–	–	–	–	–	–
NC(=O)N/N=C/c1ccc(-c2ccc(S(=O)(=O)Nc3ncccn3)cc2)o1	–	–	–	?	–	–
COc1ccc(-c2cn3c(n2)sc2cc(C(=O)NC4CCCCCC4)ccc23)cc1	·	·	·	–	·	·
COc1ccc(Oc2c(C)oc3c(CN(C)C)c(O)ccc3c2=O)cc1	–	–	–	28.2µM	–	–
CCOC(=O)c1[nH]c2cc3c(cc2c1NC(=O)CN1CCc2ccccc2C1)OCO3	–	–	–	3.16µM	–	–
CCOc1ccccc1NC(=O)Cn1ncc2c(=O)oc3ccc(C)cc3c21	·	·	·	–	·	·
COc1cccc(CN2CCN(CC(=O)Nc3ccccc3Cl)CC2)c1	–	–	–	14µM	–	–
O=C(Nc1ccc(-c2nc3cc(Cl)ccc3o2)cc1)C1CCCO1 (centres undefined)	–	?	–	28µM	–	–
Cc1cccc(CN2C3=NCCCN3c3ccccc32)c1	–	–	–	–	–	–
COC(=O)c1cc2nc(-c3ccccc3)cc(C)n2n1	–	–	–	?	–	–
CCOC(=O)c1cc2c(=O)n3ccccc3nc2n(CC(C)C)c1=NC(=O)c1ccco1	–	–	–	7.08µM	–	–
